Results published in PubChem BioAssay AID687001 (Broad Institute, 2013).
Results with a measured potency or affinity are listed apart. The source made the active and inactive calls.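 How the source made its calls: active means signal-lowering compounds whose fitted half-maximal concentration is at or below twice the top tested dose in every run; inconclusive means runs disagree, flat 30 to 70% inhibition, or poor curve fit; inactive means the rest.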

Target: Protein S100-A4 (Homo sapiens) (UniProt P26447)
Sequence (P26447 whole entry, looked up): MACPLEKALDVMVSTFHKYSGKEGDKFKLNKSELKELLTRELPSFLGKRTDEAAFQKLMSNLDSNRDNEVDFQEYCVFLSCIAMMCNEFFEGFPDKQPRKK
Assay: S100A4-myosin IIA binding inhibitor potency, dose response, biochemical, fluorescence polarization, cherry-picked hits (AID 687001)

CC(C)=CC(=O)O[C@@H]1Cc2cc3ccc(=O)oc3cc2OC1(C)C was tested, and the outcome was “inactive”.
O=C(CCN1CCCCC1)N[C@H]1CC[C@H](CCn2cc(-c3ccccc3)nn2)O[C@@H]1CO was tested, and the outcome was “inactive”.
CO[C@H]1CN(C)C(=O)c2cc(NC(=O)Nc3ccc4c(c3)OCO4)ccc2OC[C@@H](C)NC[C@@H]1C was tested, and the outcome was “inactive”.
CCCNC(=O)N1[C@H](CO)[C@@H]2c3ccccc3N(C(=O)c3ccc(F)cc3)C[C@@H]21 was tested, and the outcome was “inactive”.
For CC(C)CC#Cc1ccc([C@H]2[C@H]3CN(C(=O)Cc4cccnc4)CC(=O)N3[C@H]2CO)cc1, the outcome was “inactive”.
For C[C@@H]1CCCCO[C@@H](CN(C)C(=O)Cc2ccccc2)[C@H](C)CN([C@@H](C)CO)C(=O)c2cc(NC(=O)Nc3ccc4c(c3)OCO4)ccc2O1, the outcome was “inactive”.
For Cc1cccc(-n2nc3c(c2NC(=O)c2cc4ccccc4o2)CS(=O)(=O)C3)c1, the outcome was “inactive”.
Cc1cccc(C)c1NC(=O)C1(C)CCC(=O)N1CCOc1ccccc1 (centres undefined) was tested, and the outcome was “inactive”.
In the case of O=C(C[C@@H]1C[C@H]2c3cc(NC(=O)NC4CCCC4)ccc3O[C@H]2[C@H](CO)O1)NCCc1ccccc1, the outcome is reported as “inactive”.
CN(C)S(=O)(=O)c1ccc(Cl)c(C(=O)NNC(=O)Cn2ccc(C(F)(F)F)n2)c1 was tested, and the outcome was “inactive”.
In the case of COCc1cc(=O)[nH]c(SCC(=O)N2CCOCC2)n1, the outcome is reported as “inactive”.
With Cn1cnc(S(=O)(=O)N[C@@H]2C=C[C@@H](CC(=O)NCC3CC3)O[C@H]2CO)c1 the outcome was “inactive”.
With CCCNC(=O)N1[C@@H]2c3ccc(-c4ccccc4OC)c(=O)n3C[C@@H]2[C@@H](CO)[C@@H]1C(=O)NC1CCC1 the outcome was “inactive”.
In the case of C[C@@H]1CN([C@@H](C)CO)C(=O)c2cc(C#CCc3ccccc3)cnc2O[C@@H]1CN(C)CC1CC1, the outcome is reported as “inactive”.
In the case of N#C[C@@H]1[C@H](c2ccccc2C2=CCCCC2)[C@H](CO)N1C(=O)NC1CCCC1, the outcome is reported as “inactive”.
With COc1ccc(-c2sc3ccccc3c2-c2ccc(OCCN(C)C)cc2)cc1 the outcome was “inactive”.
In the case of CC(=O)N1[C@H](C(=O)NCCCN(C)C)[C@@H](CO)[C@@H]2Cn3c(ccc(-c4cccc(F)c4)c3=O)[C@@H]21, the outcome is reported as “inactive”.
COc1cc(C(=O)NCCc2ncccc2C)ccc1OC1CCN(C(C)=O)CC1 was tested, and the outcome was “inactive”.
In the case of COc1ccccc1-c1ccc2c(c1)O[C@H](CN(C)C(C)=O)[C@@H](C)CN([C@@H](C)CO)S2(=O)=O, the outcome is reported as “inactive”.
With O=C(O)[C@@H]1[C@@H](CO)[C@@H]2Cn3c(ccc(/C=C/c4ccccc4)c3=O)[C@@H]2N1C(=O)C1CCCC1 the outcome was “inactive”.
For CCCNC(=O)c1ccc2c(c1)nc(C)n2-c1cccc(C)c1, the outcome was “inactive”.
O=C(Nc1ccc2c(c1)OCO2)N[C@@H]1CC[C@@H](CCNC(=O)C2CCCC2)O[C@H]1CO was tested, and the outcome was “inactive”.
C[C@@H]1CN([C@@H](C)CO)C(=O)Cc2cc(NC(=O)CCN3CCOCC3)ccc2O[C@@H]1CN(C)C was tested, and the outcome was “inactive”.
For CC(C)C#Cc1cnc2c(c1)C(=O)N([C@H](C)CO)C[C@H](C)[C@H](CN(C)C(=O)Nc1ccc(F)cc1)O2, the outcome was “inactive”.
For O=C(NC1CCCCC1)[C@H]1[C@H](CO)[C@H]2Cn3c(cccc3=O)[C@H]2N1C(=O)CC1CC1, the outcome was “inactive”.
CO[C@H]1CN(C)C(=O)c2ccc(NS(=O)(=O)c3ccccc3)cc2OC[C@H](C)N(Cc2cccnc2)C[C@@H]1C was tested, and the outcome was “inactive”.
With CCCCCC(=O)Nc1ncc2c(n1)CC(c1cccs1)CC2=O (centres undefined) the outcome was “inactive”.
CC(=O)N(C)C[C@@H]1Oc2cc(C#CCC(C)C)ccc2S(=O)(=O)N([C@H](C)CO)C[C@@H]1C was tested, and the outcome was “inactive”.
CC(=O)N1CC(=O)N2[C@H](CO)[C@@H](c3ccc(-c4ccc(C#N)cc4)cc3)[C@H]2C1 was tested, and the outcome was “inactive”.
OC(CNC1CCCCCC1)COc1cccc2ccccc12 (centres undefined) was tested, and the outcome was “inactive”.
In the case of COc1ccc(C2=NN(CCC(=O)NC3CCC(C)CC3)C(=O)CC2)cc1 (centres undefined), the outcome is reported as “inactive”.
With COc1ccc(CN(C)C[C@@H]2OCCCC[C@H](C)Oc3ccc(NS(=O)(=O)c4cn(C)cn4)cc3C(=O)N([C@@H](C)CO)C[C@H]2C)cc1 the outcome was “inactive”.
With CC(NC(=O)c1ccc(N2CCCC2)c([N+](=O)[O-])c1)c1ccc(S(N)(=O)=O)cc1 (centres undefined) the outcome was “inactive”.
In the case of O=C(C[C@H]1C[C@@H]2c3cc(NC(=O)c4cccnc4)ccc3O[C@@H]2[C@H](CO)O1)NCc1ccncc1, the outcome is reported as “inactive”.
For COc1ccc(-n2ncc3c2CC(C)(C)CC3NC(=O)CCc2c(C)nn(C)c2C)cc1 (centres undefined), the outcome was “inactive”.
For CCCN1[C@H](C(=O)N2CCCCC2)[C@@H](CO)[C@@H]2Cn3c(ccc(-c4ccccc4F)c3=O)[C@@H]21, the outcome was “inactive”.
COc1ccc(-c2cnc(SCCNC(=O)c3ccc4c(c3)OCO4)[nH]2)cc1 was tested, and the outcome was “inactive”.
For CN1c2ccc(-c3ccccc3)cc2[C@@H]2[C@@H](CCN2C(=O)c2ccccc2)[C@H]1CO, the outcome was “inactive”.
For CC(NC(=O)C(=O)NCc1cccs1)c1ccccc1 (centres undefined), the outcome was “inactive”.
